# Results from the supplement of paper PMC4466140.
# Molecular target: AgAbp1
# Assay: SPOT peptide array binding signal intensity (averaged, normalized) (arbitrary units (background-subtracted, floor 0; scale differs between SH3 domains)); higher = stronger binding of the SH3 domain to the peptide
# In short: (§1)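 Detection of bound protein relied on anti-GST antibody, an HRP anti-mouse secondary and luminol, with imaging and quantification in Genespotter. The bound protein was GST-fused SH3 domains from four yeast species, incubated at 10 μg/ml overnight at 4°C in TBS-based blocking buffer on cellulose membranes carrying synthetic 15-mer peptides with cysteines replaced by serines. Binding signal is normalized, background-subtracted spot intensity averaged over replicates, in arbitrary units that differ between domains.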
row,Binder,SPOT peptide array binding signal intensity
1,KNPRRQLQIPRQQPS,242

# Molecular target: AgBbc1
# Assay: as above
# In short: as §1
row,Binder,SPOT peptide array binding signal intensity
1,KNPRRQLQIPRQQPS,60.8

# Molecular target: AgBem1-D1
# Assay: as above
# In short: as §1
row,Binder,SPOT peptide array binding signal intensity
1,KNPRRQLQIPRQQPS,73

# Molecular target: AgBzz1-D1
# Assay: as above
# In short: as §1
row,Binder,SPOT peptide array binding signal intensity
1,KNPRRQLQIPRQQPS,77

# Molecular target: AgBzz1-D2
# Assay: as above
# In short: as §1
row,Binder,SPOT peptide array binding signal intensity
1,KNPRRQLQIPRQQPS,44

# Molecular target: AgCyk3
# Assay: as above
# In short: as §1
row,Binder,SPOT peptide array binding signal intensity
1,KNPRRQLQIPRQQPS,≤ 0

# Molecular target: AgFus1
# Assay: as above
# In short: as §1
row,Binder,SPOT peptide array binding signal intensity
1,KNPRRQLQIPRQQPS,9.5

# Molecular target: AgHof1
# Assay: as above
# In short: as §1
row,Binder,SPOT peptide array binding signal intensity
1,KNPRRQLQIPRQQPS,55.8

# Molecular target: AgHse1
# Assay: as above
# In short: as §1
row,Binder,SPOT peptide array binding signal intensity
1,KNPRRQLQIPRQQPS,142

# Molecular target: AgLsb1
# Assay: as above
# In short: as §1
row,Binder,SPOT peptide array binding signal intensity
1,KNPRRQLQIPRQQPS,100

# Molecular target: AgLsb4
# Assay: as above
# In short: as §1
row,Binder,SPOT peptide array binding signal intensity
1,KNPRRQLQIPRQQPS,25

# Molecular target: AgMyo5
# Assay: as above
# In short: as §1
row,Binder,SPOT peptide array binding signal intensity
1,KNPRRQLQIPRQQPS,7

# Molecular target: AgNbp2
# Assay: as above
# In short: as §1
row,Binder,SPOT peptide array binding signal intensity
1,KNPRRQLQIPRQQPS,16.5

# Molecular target: AgRvs167
# Assay: as above
# In short: as §1
row,Binder,SPOT peptide array binding signal intensity
1,KNPRRQLQIPRQQPS,2.67

# Molecular target: AgSho1
# Assay: as above
# In short: as §1
row,Binder,SPOT peptide array binding signal intensity
1,KNPRRQLQIPRQQPS,≤ 0

# Molecular target: AgSla1-D1-D2
# Assay: as above
# In short: as §1
row,Binder,SPOT peptide array binding signal intensity
1,KNPRRQLQIPRQQPS,44

# Molecular target: AgSla1-D3
# Assay: as above
# In short: as §1
row,Binder,SPOT peptide array binding signal intensity
1,KNPRRQLQIPRQQPS,2.5

# Molecular target: CaAbp1-D1
# Assay: as above
# In short: as §1
row,Binder,SPOT peptide array binding signal intensity
1,KNPRRQLQIPRQQPS,728

# Molecular target: CaAbp1-D2
# Assay: as above
# In short: as §1
row,Binder,SPOT peptide array binding signal intensity
1,KNPRRQLQIPRQQPS,464

# Molecular target: CaBbc1
# Assay: as above
# In short: as §1
row,Binder,SPOT peptide array binding signal intensity
1,KNPRRQLQIPRQQPS,218

# Molecular target: CaBem1-D1
# Assay: as above
# In short: as §1
row,Binder,SPOT peptide array binding signal intensity
1,KNPRRQLQIPRQQPS,73

# Molecular target: CaBzz1-D1
# Assay: as above
# In short: as §1
row,Binder,SPOT peptide array binding signal intensity
1,KNPRRQLQIPRQQPS,84

# Molecular target: CaBzz1-D2
# Assay: as above
# In short: as §1
row,Binder,SPOT peptide array binding signal intensity
1,KNPRRQLQIPRQQPS,42

# Molecular target: CaCyk3
# Assay: as above
# In short: as §1
row,Binder,SPOT peptide array binding signal intensity
1,KNPRRQLQIPRQQPS,7

# Molecular target: CaFus1
# Assay: as above
# In short: as §1
row,Binder,SPOT peptide array binding signal intensity
1,KNPRRQLQIPRQQPS,208

# Molecular target: CaHof1
# Assay: as above
# In short: as §1
row,Binder,SPOT peptide array binding signal intensity
1,KNPRRQLQIPRQQPS,≤ 0

# Molecular target: CaHse1
# Assay: as above
# In short: as §1
row,Binder,SPOT peptide array binding signal intensity
1,KNPRRQLQIPRQQPS,1

# Molecular target: CaLsb1
# Assay: as above
# In short: as §1
row,Binder,SPOT peptide array binding signal intensity
1,KNPRRQLQIPRQQPS,0.5

# Molecular target: CaLsb4
# Assay: as above
# In short: as §1
row,Binder,SPOT peptide array binding signal intensity
1,KNPRRQLQIPRQQPS,51.5

# Molecular target: CaMyo5
# Assay: as above
# In short: as §1
row,Binder,SPOT peptide array binding signal intensity
1,KNPRRQLQIPRQQPS,5

# Molecular target: CaNbp2
# Assay: as above
# In short: as §1
row,Binder,SPOT peptide array binding signal intensity
1,KNPRRQLQIPRQQPS,333

# Molecular target: CaRvs167
# Assay: as above
# In short: as §1
row,Binder,SPOT peptide array binding signal intensity
1,KNPRRQLQIPRQQPS,12

# Molecular target: CaRvs167-3
# Assay: as above
# In short: as §1
row,Binder,SPOT peptide array binding signal intensity
1,KNPRRQLQIPRQQPS,11.8

# Molecular target: CaSho1
# Assay: as above
# In short: as §1
row,Binder,SPOT peptide array binding signal intensity
1,KNPRRQLQIPRQQPS,47.5

# Molecular target: CaSla1-D1-D2
# Assay: as above
# In short: as §1
row,Binder,SPOT peptide array binding signal intensity
1,KNPRRQLQIPRQQPS,148

# Molecular target: CaSla1-D3
# Assay: as above
# In short: as §1
row,Binder,SPOT peptide array binding signal intensity
1,KNPRRQLQIPRQQPS,1.25

# Molecular target: ScAbp1
# Assay: as above
# In short: as §1
row,Binder,SPOT peptide array binding signal intensity
1,KNPRRQLQIPRQQPS,146

# Molecular target: ScBbc1
# Assay: as above
# In short: as §1
row,Binder,SPOT peptide array binding signal intensity
1,KNPRRQLQIPRQQPS,7.25

# Molecular target: ScBem1-D1
# Assay: as above
# In short: as §1
row,Binder,SPOT peptide array binding signal intensity
1,KNPRRQLQIPRQQPS,29

# Molecular target: ScBzz1-D1
# Assay: as above
# In short: as §1
row,Binder,SPOT peptide array binding signal intensity
1,KNPRRQLQIPRQQPS,47.5

# Molecular target: ScBzz1-D2
# Assay: as above
# In short: as §1
row,Binder,SPOT peptide array binding signal intensity
1,KNPRRQLQIPRQQPS,8

# Molecular target: ScCyk3
# Assay: as above
# In short: as §1
row,Binder,SPOT peptide array binding signal intensity
1,KNPRRQLQIPRQQPS,15

# Molecular target: ScFus1
# Assay: as above
# In short: as §1
row,Binder,SPOT peptide array binding signal intensity
1,KNPRRQLQIPRQQPS,98

# Molecular target: ScHof1
# Assay: as above
# In short: as §1
row,Binder,SPOT peptide array binding signal intensity
1,KNPRRQLQIPRQQPS,0.75

# Molecular target: ScHse1
# Assay: as above
# In short: as §1
row,Binder,SPOT peptide array binding signal intensity
1,KNPRRQLQIPRQQPS,527

# Molecular target: ScLsb1
# Assay: as above
# In short: as §1
row,Binder,SPOT peptide array binding signal intensity
1,KNPRRQLQIPRQQPS,162

# Molecular target: ScLsb2
# Assay: as above
# In short: as §1
row,Binder,SPOT peptide array binding signal intensity
1,KNPRRQLQIPRQQPS,2

# Molecular target: ScLsb3
# Assay: as above
# In short: as §1
row,Binder,SPOT peptide array binding signal intensity
1,KNPRRQLQIPRQQPS,132

# Molecular target: ScLsb4
# Assay: as above
# In short: as §1
row,Binder,SPOT peptide array binding signal intensity
1,KNPRRQLQIPRQQPS,12

# Molecular target: ScMyo3
# Assay: as above
# In short: as §1
row,Binder,SPOT peptide array binding signal intensity
1,KNPRRQLQIPRQQPS,2

# Molecular target: ScMyo5
# Assay: as above
# In short: as §1
row,Binder,SPOT peptide array binding signal intensity
1,KNPRRQLQIPRQQPS,1

# Molecular target: ScNbp2
# Assay: as above
# In short: as §1
row,Binder,SPOT peptide array binding signal intensity
1,KNPRRQLQIPRQQPS,173

# Molecular target: ScPex13
# Assay: as above
# In short: as §1
row,Binder,SPOT peptide array binding signal intensity
1,KNPRRQLQIPRQQPS,≤ 0

# Molecular target: ScRvs167
# Assay: as above
# In short: as §1
row,Binder,SPOT peptide array binding signal intensity
1,KNPRRQLQIPRQQPS,13.5

# Molecular target: ScSho1
# Assay: as above
# In short: as §1
row,Binder,SPOT peptide array binding signal intensity
1,KNPRRQLQIPRQQPS,95

# Molecular target: ScSla1-D1-D2
# Assay: as above
# In short: as §1
row,Binder,SPOT peptide array binding signal intensity
1,KNPRRQLQIPRQQPS,442

# Molecular target: ScSla1-D3
# Assay: as above
# In short: as §1
row,Binder,SPOT peptide array binding signal intensity
1,KNPRRQLQIPRQQPS,21

# Molecular target: SpAbp1-D1
# Assay: as above
# In short: as §1
row,Binder,SPOT peptide array binding signal intensity
1,KNPRRQLQIPRQQPS,306

# Molecular target: SpBbc1
# Assay: as above
# In short: as §1
row,Binder,SPOT peptide array binding signal intensity
1,KNPRRQLQIPRQQPS,1

# Molecular target: SpBzz1-D1
# Assay: as above
# In short: as §1
row,Binder,SPOT peptide array binding signal intensity
1,KNPRRQLQIPRQQPS,240

# Molecular target: SpBzz1-D2
# Assay: as above
# In short: as §1
row,Binder,SPOT peptide array binding signal intensity
1,KNPRRQLQIPRQQPS,0.5

# Molecular target: SpCyk3
# Assay: as above
# In short: as §1
row,Binder,SPOT peptide array binding signal intensity
1,KNPRRQLQIPRQQPS,1

# Molecular target: SpHof1
# Assay: as above
# In short: as §1
row,Binder,SPOT peptide array binding signal intensity
1,KNPRRQLQIPRQQPS,126

# Molecular target: SpHof1-2
# Assay: as above
# In short: as §1
row,Binder,SPOT peptide array binding signal intensity
1,KNPRRQLQIPRQQPS,11.5

# Molecular target: SpHof1-3
# Assay: as above
# In short: as §1
row,Binder,SPOT peptide array binding signal intensity
1,KNPRRQLQIPRQQPS,266

# Molecular target: SpHse1
# Assay: as above
# In short: as §1
row,Binder,SPOT peptide array binding signal intensity
1,KNPRRQLQIPRQQPS,260

# Molecular target: SpLsb1
# Assay: as above
# In short: as §1
row,Binder,SPOT peptide array binding signal intensity
1,KNPRRQLQIPRQQPS,54.2

# Molecular target: SpLsb4
# Assay: as above
# In short: as §1
row,Binder,SPOT peptide array binding signal intensity
1,KNPRRQLQIPRQQPS,129

# Molecular target: SpMyo1
# Assay: as above
# In short: as §1
row,Binder,SPOT peptide array binding signal intensity
1,KNPRRQLQIPRQQPS,2

# Molecular target: SpNbp2
# Assay: as above
# In short: as §1
row,Binder,SPOT peptide array binding signal intensity
1,KNPRRQLQIPRQQPS,53

# Molecular target: SpPex13
# Assay: as above
# In short: as §1
row,Binder,SPOT peptide array binding signal intensity
1,KNPRRQLQIPRQQPS,5

# Molecular target: SpRvs167
# Assay: as above
# In short: as §1
row,Binder,SPOT peptide array binding signal intensity
1,KNPRRQLQIPRQQPS,16.7

# Molecular target: SpSla1-D1-D2
# Assay: as above
# In short: as §1
row,Binder,SPOT peptide array binding signal intensity
1,KNPRRQLQIPRQQPS,3.5

# Molecular target: SpSla1-D3
# Assay: as above
# In short: as §1
row,Binder,SPOT peptide array binding signal intensity
1,KNPRRQLQIPRQQPS,2
